RORgamma inh: blocks mouse ROR gamma transcriptional activity | Potency, µM (highest dose often 53.6 µM), without a hit: at the highest dose activity change, negative = inhibition, most hits filed as inhibitors | Drosophila S2 Gal4-RORgamma UAS-luciferase reporter, 20 h | P51450 | 310,000 compounds, 5.4% hits; note: nearly all actives have a fitted effect of over 60% in size
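In this cell-based reporter format, copper sulfate (700 uM final) drives Gal4–ROR gamma fusion expression from a metallothionein promoter in Drosophila Schneider cells; compounds preincubated 1 hr, reporter read after 20 hr at ambient temperature.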
Gal4-VP16 FLuc: counter-screen for ROR gamma inhibitors: Gal4-VP16 reporter; Drosophila S2 Gal4-VP16 UAS-luciferase, luminescence, 20 h; Potency, µM (doses to about 53.6 µM), for inactives: at the top dose activity, negative = inhibition, most hits filed as inhibitors; 310,000 compounds, 3.5% hits; AID 2546;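 note: Gal4-VP16 expression switched on by copper sulfate through the metallothionein promoter; nearly all actives have a fitted effect of over 50% in size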
DT40 TDP1 no CPT: qHTS for Inhibitors of human tyrosyl-DNA phosphodiesterase 1 (TDP1): qHTS in cells in absence of CPT | DT40 Tdp1-/- hTDP1 cells, no CPT, ATP luminescence, 48 h | Potency, µM (series often up to 46.2 µM), inactives show top-dose activity change, negative = growth inhibition, actives largely listed as inhibitors | 420,000 compounds, 15% hits; note: nearly all actives have a fitted effect of over 55% in size
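Seeded 400 DT40-hTDP1 cells/well (vehicle DMSO, no 20 nM CPT); pinned compounds; ≥48 hr at 37 °C; CellTiter-Glo luminescence as viability measure.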
ELG1 repair inh: blocks ELG1-dependent DNA repair in HEK293T cells. AID 504467. HEK293T ELG1-luciferase reporter, luminescence, 16 h; DNA damage induced by 5-fluorouridine. 330,000 compounds, 2.3% hits. Potency, µM (series often up to 46.1 µM), inactives show at the highest dose activity change, negative = inhibition, usual class: inhibitors; note: nearly all actives have a fitted effect of over 55% in size
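Overnight (16 hr) co-exposure of 2,000 cells/well to 5-fluorouridine and compound at 37 °C preceded detection. Luciferase was quantified via ONE-Glo luminescence; loss of signal denotes inhibition.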
ALOX12 inh: inhibitors of human 12S-lipoxygenase ALOX12 | P18054 | purified 12hLO, xylenol orange hydroperoxide absorbance | Potency, µM (highest dose often 108 µM), inactives show at the top dose activity change, negative = inhibition, actives largely listed as inhibitors | 580,000 compounds, 1.1% hits | AID 1671190
Target sequence (P18054 whole entry, looked up): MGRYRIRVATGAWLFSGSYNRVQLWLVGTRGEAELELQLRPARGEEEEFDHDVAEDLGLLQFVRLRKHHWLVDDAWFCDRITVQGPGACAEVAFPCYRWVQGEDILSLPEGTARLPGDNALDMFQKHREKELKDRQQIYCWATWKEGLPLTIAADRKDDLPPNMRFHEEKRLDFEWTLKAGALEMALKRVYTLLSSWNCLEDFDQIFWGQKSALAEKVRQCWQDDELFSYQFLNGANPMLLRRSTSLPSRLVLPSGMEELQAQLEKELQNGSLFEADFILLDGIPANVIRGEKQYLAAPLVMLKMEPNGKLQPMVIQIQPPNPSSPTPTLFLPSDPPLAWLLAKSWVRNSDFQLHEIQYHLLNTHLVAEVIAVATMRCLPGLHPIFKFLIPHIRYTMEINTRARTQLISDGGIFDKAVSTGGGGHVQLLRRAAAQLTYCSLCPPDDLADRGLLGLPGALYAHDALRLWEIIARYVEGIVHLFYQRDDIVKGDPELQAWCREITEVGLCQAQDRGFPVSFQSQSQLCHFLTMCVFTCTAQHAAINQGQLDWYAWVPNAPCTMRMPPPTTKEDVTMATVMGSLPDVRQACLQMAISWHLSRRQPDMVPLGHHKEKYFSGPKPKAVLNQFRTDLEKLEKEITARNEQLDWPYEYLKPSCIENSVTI
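Purified human 12hLO at 150 nM in 25 mM Hepes, 0.01% Triton X-100, pH 7.0, preincubated 15 min at room temperature with compound. Reaction started with 40 uM arachidonic acid, 30 min at room temperature. Hydroperoxide measured by Fe-xylenol orange, 573/405 nm absorbance ratio.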
TDP1 cell CPT: DT40-hTDP1 cell growth loss with CPT. 420,000 compounds, 12% hits. Potency, µM (series often up to 46.2 µM), without a hit: top-dose activity change, negative = growth inhibition, usual class: inhibitors. AID 686979. chicken DT40 Tdp1-/-;hTDP1 cells + 20 nM CPT, ATP luminescence, 48 h; note: nearly all actives have a fitted effect of over 55% in size
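Cell growth measured by CellTiter-Glo luminescence after a minimum 48 h, 37 C compound exposure with 20 nM CPT in Tdp1-knockout DT40 cells stably expressing hTDP1, seeded 400/well; qHTS titration format.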
The depositor's hits bear a star; ? = inconclusive; . = no result given; [ ] = dose if it differs, or a comment. An excerpt weighted towards active compounds, which were near 15% of everything screened. Calls come from the whole dose curve; as a rule, active = well fitted curve in the direction sought with a large enough effect; inconclusive = small, poorly fitted or top-dose-only effect, or another doubt; inactive = no such curve, though single readings can be large; an effect the other way counts as inactive or inconclusive. % is set by controls: 0 for no effect and ±100 for the full control effect; potency is the fitted concentration of half-maximal effect.

SMILES | RORgamma inh | Gal4-VP16 FLuc | DT40 TDP1 no CPT | ELG1 repair inh | ALOX12 inh | TDP1 cell CPT
COc1ccc(/C=C/c2c([N+](=O)[O-])c(=O)n(C)c(=O)n2C)cc1OC | 8% | 7% | -13% | 12% | -11% | -1%
Cc1ccc2c(n1)N(C)[C@H](CO)CCN(Cc1cccnc1)C2 | . | . | . | . | 16%[176 µM] | .
CCN1CCN(CCNC(=O)c2ccc3c(c2)N(Cc2ccc(F)cc2)C(=O)c2ccccc2S3=O)CC1 (configuration not stated) | -3% | -5% | ? | 11% | ? | -30%
CCCCCSc1nc2c(c(=O)n(C)c(=O)n2C)n1C/C=C/c1ccccc1 | . | . | . | . | 2% | .
Cc1nn(C(=O)CCCC(=O)N2CCCC2c2nc(C3CCOCC3)no2)c2ccccc12 (configuration not stated) | . | . | . | . | 6% | .
CCCCN1CCCCC1CNc1ccc2nnnn2n1 (configuration not stated) | . | . | . | . | -2% | .
Cc1ccc2oc(-c3ccc(NC(=O)c4cccnc4)cc3)nc2c1 | 10% | -5% | 21µM* | ? | 125% | ?
COc1cccc(N2C(=O)NC(=NC3CCCCC3)C23CCCN(Cc2ccsc2)C3)c1 (configuration not stated) | . | . | . | . | 13%[6.33 µM] | .
CCC(CO)Oc1cc(NC(=O)Cc2ccccc2)c2ncn(C(C)C)c2c1 (configuration not stated) | . | . | ? | ? | 10% | -22%
COc1ccc(C(=O)N2CCc3nnc([C@@H]4C[C@@H](O)CN4C(C)C)n3CC2)cn1 | . | . | . | . | 65% | .
CN(CC1CCOC1)C(=O)Nc1cccc(Br)c1 (configuration not stated) | . | . | . | . | 64% | .
COc1ccc(CCN(C)c2ccc(S(=O)(=O)N3CCCC3)cc2[N+](=O)[O-])cc1OC | 35% | -7% | 12µM* | -28% | 10% | 16µM*
Cc1ccc(S(=O)(=O)N2CCOCC2)cc1C(=O)NC(=S)N1CC(C)OC(C)C1 (configuration not stated) | 4.5µM* | 16µM* | 3% | -6% | 15% | 4%
CCc1nc2c(c(-c3ccc(OC)cc3)n1)CN(C(=O)c1ccccc1F)CC2 | . | . | . | . | -5%[6.33 µM] | .
C#Cc1cccc(Nc2ncnc3cc(OCCOC)c(OCCOC)cc23)c1 | 0%[10 µM] | -20% | 13µM* | . | -19%[22.9 µM] | ?
COc1cccc(NC(=O)c2cn(C)c(=O)c3cc(OC)c(OC)cc23)c1 | 5% | -3% | 15µM* | -26% | 0% | 8.2µM*
CCc1ccc2[nH]c3nc(SCC(=O)NNC(=O)c4ccc(C(C)(C)C)cc4)nnc3c2c1 | 13µM* | 0%[0.365 µM] | 16µM* | -1% | -11% | 21µM*
CCCCN(CCCC)c1nc(-c2ccncc2)nc2ccccc12 | -19% | 0% | 23µM* | ? | 19% | ?
CCOc1ccc(Oc2ccccc2NC(=O)c2ccoc2)cc1 | . | . | . | . | -11% | .
Cc1cccc(NS(=O)(=O)c2ccc3c(c2)CCN3C(=O)C2CC2)c1C | . | . | 23µM* | . | -10% | 21µM*
COc1cccc(-c2cnc3c(NC=O)cc(-c4ccc(N5CCN(C)CC5)cc4)cn23)c1 | . | . | ? | . | -14% | 16µM*
Cc1ccc(-n2ncc(C(=O)NCCN3CCc4ccccc4C3)c2C2CCN(C(=O)OC(C)(C)C)CC2)cc1C | . | . | 21µM* | . | -26% | 16µM*
COc1ccc(OC)c(NC(=O)c2nc(SCc3ccc(F)cc3)ncc2Cl)c1 | . | . | -14% | . | -4% | -11%
CC(C)CCn1c(=O)c2sccc2n2c(CCCC(=O)NCCc3ccccc3)nnc12 | . | . | 15µM* | . | -23% | 15µM*
Cc1cc2nc3n(c(=O)c2n1CC(=O)NCc1ccccc1F)CCCCC3 | . | . | . | . | 10% | .
SMILES | RORgamma inh | Gal4-VP16 FLuc | DT40 TDP1 no CPT | ELG1 repair inh | ALOX12 inh | TDP1 cell CPT
CN(C)c1cc(N2CCCC(NC(=O)Cc3ccc(F)cc3)C2)ncn1 (configuration not stated) | . | . | . | . | 16% | .
CC(C)c1noc(-c2cn(C3CCN(C(=O)c4ccc(OC(F)(F)F)cc4)C3)nn2)n1 (configuration not stated) | . | . | . | . | 7% | .
Cc1ccc2nc(/C(C#N)=C\c3ccc(N4CCOCC4)o3)[nH]c2c1 | ? | -1% | 21µM* | ? | ? | 13µM*
CC1(CC(=O)Nc2ccccc2)NC(=S)N(c2ccccc2)N1 (configuration not stated) | 7.9µM* | 1% | -3% | ? | -19% | 7%
C=CCn1c(-n2nc(C)c(C)c2C)nc2c1c(=O)n(CC)c(=O)n2C | . | . | . | . | -25% | .
COC(=O)CNC(=O)Cc1c(C)n(C(=O)c2ccc(Cl)cc2)c2ccc(OC)cc12 | 15% | -2% | 1% | -16% | -4% | -25%
Nc1c(C(=O)c2ccccc2)sc(Nc2ccc(Cl)c(Cl)c2)c1C(=O)Nc1ccccc1 | . | . | 4.1µM* | . | ? | ?
O=C1S/C(=C/c2ccccc2)C(=O)N1CC(O)Cn1c2ccccc2c2ccccc21 (configuration not stated) | -1% | -16% | 23µM* | -8% | -15% | 23µM*
NNc1cc(Cl)c(Cl)cc1Cl | . | . | . | . | 7.1µM* | .
COc1cccc(CNC(=O)c2[nH]c3cc(C)ccc3c2Sc2ccccc2)c1 | . | . | 15µM* | . | -24% | ?
COC(=O)[C@@]12C[C@@H](CC(=O)N3CCCCC3)C(=O)N(CCc3ccc(OC)c(OC)c3)C1=CCC(C)(C)C2 | . | . | ? | . | 0% | ?
NC(=O)CC(NC(=O)Cc1ccc(Cl)cc1)c1ccc(N2CCN(c3ccccn3)CC2)c([N+](=O)[O-])c1 (configuration not stated) | -2% | 1% | ? | -1% | -8% | ?
O=C1CC(/C=C/c2ccco2)=Nc2ccccc2N1 | 12% | -17% | ? | 4% | . | ?
N#Cc1ccccc1COC(=O)c1ccc(COc2ccccc2)o1 | . | . | . | . | -3% | .
CN(C)c1ccc(CNCCC(Cc2ccccc2)c2ccco2)cc1 (configuration not stated) | ? | ? | 10µM* | 1% | -16% | 9.2µM*
O=C(Nc1nc2c(s1)CCCC2)c1cccnc1 | 1% | 0% | -17% | ? | -9% | ?
